Screens from PubChem.
Tau ThT inhib – qHTS for Inhibitors of Tau Fibril Formation, Thioflavin T Binding | Microtubule-associated protein tau (Homo sapiens), P10636 | recombinant tau K18 P301L, heparin-induced fibrillization, ThT fluorescence | Potency, µM (top dose mostly 57.4 µM), most hits filed as inhibitors | 270,000 tested, 2.1% active; note: nearly all actives have a fitted effect of over 55% in size
Target sequence (P10636 561-689 P618L limits assumed): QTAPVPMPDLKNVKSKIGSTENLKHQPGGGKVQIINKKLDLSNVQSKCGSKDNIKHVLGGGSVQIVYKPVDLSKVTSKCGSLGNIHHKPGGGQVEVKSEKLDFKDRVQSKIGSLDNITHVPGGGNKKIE
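Aggregation was driven by heparin (20 uM final) acting on recombinant tau […] bearing P301L in 100 mM sodium acetate pH 7; fibrils were detected with Thioflavin T.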
Sfp inh – qHTS Assay for Inhibitors of Bacillus subtilis Sfp phosphopantetheinyl transferase (PPTase); 4'-phosphopantetheinyl transferase ffp (Bacillus subtilis), Q9F4F7; Biochemical Sfp PPTase activity, qHTS; Potency, µM, hits mostly inhibitors; 310,000 tested, 3.5% active; AID 1490, 2009;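 note: the enzyme is Sfp with the accession as filed and its product quenches rhodamine fluorescence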
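With Hepes-Na pH 7.6 buffer containing 10 mM MgCl2, Sfp (15 nM) modified BHQ-2-YbbR (12.5 uM) using rhodamine-CoA (5 uM). Two reads 30 minutes apart at 525/598 nm yielded each well's rate.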
FBPA coupling cs – qHTS Assay for Inhibitors of Fructose-1,6-bisphosphate Aldolase from Giardia Lamblia: Coupling assay counterscreen | 290,000 tested, 0.67% active | activity change, negative = inhibition, % at 58.2 µM, hits read low | coupling enzyme system counterscreen, AmpLite Red fluorescence | AID 2472, 2010; in the data active = activity change below about -30%
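Final compound at 57.5 uM, incubated 10 min at RT with coupling enzyme reagent (glyceraldehyde-3-phosphate), then 20 min with substrate and AmpLite Red detection. Fluorescence read at 525/598 nm; tests interference with the coupling assay, not aldolase inhibition.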
Tau FP inhib – qHTS for Inhibitors of Tau Fibril Formation, Fluorescence Polarization; Potency, µM (top dose mostly 57.7 µM), hits mostly inhibitors; K18 P301L tau heparin fibrillization, Alexa594 FP, 6 h; AID 1468, 2008; 280,000 tested, 0.39% active; note: nearly all actives have a fitted effect of over 55% in size
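Compound effects on tau fibrillization are measured by Alexa 594 fluorescence polarization (ex 555, em 632 nm). K18 P301L tau is used at 15 uM with 0.24 uM labeled tracer, and 20 uM heparin induces aggregation over 6 hr at 37 C.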
Tau fluor cs – Counterscreen qHTS for Inhibitors of Tau Fibril Formation, Fluorescence Polarization | 280,000 tested, 0.93% active | tau K18 P301L Alexa594 fluorescence, heparin fibrillization | AID 1463, 2008 | Potency, µM (series often up to 57.7 µM); note: nearly all actives have a fitted effect of over 55% in size
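Human tau K18 P301L (15 uM unlabeled, 0.24 uM Alexa 594-labeled) in 100 mM sodium acetate pH 7 with 20 uM heparin, 6 hr at 37 C. ThT 30 uM added, 1 hr ambient; Alexa 594 FP and total fluorescence read at 555/632 nm.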
Large screens that a line does not name were inactive; [ ] = dose if it differs, or a comment. A selection: hits, their analogues and other compounds. The true share with any hit is near 5.2%. Unless noted, calls come from the whole dose curve; as a rule, active = well fitted curve in the direction sought with a large enough effect; inconclusive = small, poorly fitted or top-dose-only effect, or another doubt; inactive = no such curve, though single readings can be large; an effect the other way counts as inactive or inconclusive.

Oc1ccccc1/C=N/N1CCN(c2ccccn2)CC1	Tau ThT inhib inconclusive
CN(C)c1ccc(N=Nc2ccccc2C(=O)OCC(=O)NC2CCCC2)cc1	Tau ThT inhib 6.31µM, Tau fluor cs inconclusive
CC1CCN(C2=C(NS(=O)(=O)c3ccccc3)C(=O)c3ccccc3C2=O)CC1	Tau ThT inhib 12.6µM, Tau FP inhib inconclusive, Tau fluor cs 11.2µM[quencher]
Cc1ccc(F)c(NC(=O)Nc2ccc3snnc3c2)c1	Tau FP inhib inconclusive, Tau fluor cs inconclusive (no result: Sfp inh, FBPA coupling cs)
COC(=O)c1ccc(CSc2ncnc3ccccc23)o1	Tau ThT inhib inconclusive
COc1ccc(CNc2ncnc3ccc(-c4c(C)noc4C)cc23)cc1	none (no result: Tau ThT inhib, Tau FP inhib, Tau fluor cs)
Cc1ccc2nc(-c3ccc(NS(=O)(=O)c4ccc(F)c(F)c4)cc3)sc2c1	Tau ThT inhib inconclusive, Tau FP inhib inconclusive, Tau fluor cs 10µM[quencher]
O=C(CN1C(=O)/C(=C/c2ccc(Cl)cc2)SC1=S)NC1C=CS(=O)(=O)C1 (stereo not drawn)	Sfp inh 40µM (no result: Tau ThT inhib, Tau FP inhib, Tau fluor cs)
Cc1cc2c(c(=O)o1)C(C1C=CCCC1)C(C#N)=C(N)O2 (stereo not drawn)	none
Cc1ccc(-c2ccc(CCC(=O)O)n2CC(=O)O)cc1	Sfp inh 70.8µM
COc1cccc(-n2c(C)c3c(OC)cccc(=O)c3c2C)c1	Tau ThT inhib 25.1µM, Sfp inh 50.1µM, Tau FP inhib inconclusive
N=c1c2c(ncn1Cc1ccco1)Oc1c(ccc3ccccc13)C2c1ccccc1 (stereo not drawn)	Sfp inh 50.1µM
C[C@@H]1CC[C@H]2[C@H](C)[C@H]3CC[C@H]4C5[C@@H](O)CC6=CC(=O)CC[C@]6(C)[C@H]5C[C@H]4C3C(=O)N2C1 (stereo partly drawn)	none
Cc1ccc(Cl)c(OCCCN(C)Cc2ccccc2)c1	Tau ThT inhib inconclusive, Sfp inh 45µM
COC(=O)c1nn(-c2ccc(OC)cc2)c(=O)cc1NN	Tau ThT inhib 14µM, FBPA coupling cs -43, Tau FP inhib inconclusive
CNS(=O)(=O)c1ccc2c3c(cccc13)C(=O)N2	none (no result: Tau ThT inhib, Tau FP inhib, Tau fluor cs)
CC1Cc2cc(/C(O)=C3/C(=O)C(=O)N(CCCn4ccnc4)C3c3ccco3)ccc2O1 (stereo not drawn)	none
COC(=O)CSc1nc(-c2cccs2)ccc1C#N	Tau ThT inhib inconclusive, Sfp inh 39.8µM
Cc1cccc(N2CC(c3nc4ccccc4n3CCC3CCCCC3)CC2=O)c1 (stereo not drawn)	none (no result: Sfp inh, FBPA coupling cs)
Cc1ccccc1NC(=O)CN1C(=O)C2C3CC(C(Br)C3Br)C2C1=O (stereo not drawn)	Sfp inh 56µM, Tau FP inhib inconclusive
COc1ccc2nc(N=Nc3ccc(N(C)C)cc3)sc2c1	Tau ThT inhib 0.89µM, Tau fluor cs inconclusive
CN(C(=O)c1nn(C)c2c1COc1ccccc1-2)c1cccc(C(F)(F)F)c1	none (no result: Sfp inh, FBPA coupling cs)
S=C(Nc1ccc2nccnc2c1)N1CCOCC1	Tau ThT inhib 25.1µM, Sfp inh 35.5µM, FBPA coupling cs -34.3, Tau FP inhib inconclusive
Cc1ccc(CN2CCN(/N=C/c3ccc(O)c(O)c3)CC2)cc1	none (no result: Tau ThT inhib, Tau FP inhib, Tau fluor cs)
CO/N=C(/C(=O)N[C@H]1C(=O)N2C(C(=O)O)=C(COC(C)=O)CSC12)c1csc(N)n1 (stereo partly drawn)	Tau ThT inhib inconclusive
c1ccc2c(c1)Cc1cc3cc4c(cc3nc1-2)OCO4	Tau ThT inhib 3.2µM, Tau fluor cs inconclusive
CCN(CC)c1ccc(N=Nc2ncn[nH]2)cc1	Tau ThT inhib 13µM, Sfp inh 8.9µM
S=C(Nc1ccc2nc(-c3ccccn3)c(-c3ccccn3)nc2c1)N1CCCCC1	none
CCOC(=O)C(=O)Nc1nccs1	none
CC(=O)Nc1sc(N/N=C/c2ccc(C)cc2)nc1-c1ccc(C)cc1	Tau ThT inhib inconclusive, Tau fluor cs inconclusive
CCOC(=O)CSc1c(-c2ccccc2)c2cc(Cl)ccc2[nH]c1=O	none
CCC1=NN2C(=N)/C(=C\c3cccn3-c3ccc(C)cc3C)C(=O)N=C2S1	Tau ThT inhib inconclusive
COc1ccc(N=C2NC(=O)S/C2=C\c2ccc(N(C)C)cc2)cc1	Tau ThT inhib 1.1µM, Tau FP inhib inconclusive, Tau fluor cs inconclusive
